Measured values from PubChem BioAssay (NCATS).
Where “and” joins values, the source holds several entries; their conditions need not be identical. Equal entries are not always repeated. Results filed as inconclusive are left out. Calls of active or inactive are those of the source. The call rests on the fitted dose curve; in most records, active means well fitted curve in the direction sought with a large enough effect; inconclusive means small, poorly fitted or top-dose-only effect, or another doubt; inactive means no such curve, though single readings can be large; an effect the other way counts as inactive or inconclusive.

Legend:
[1] = target: Cytochrome P450 3A7 (Homo sapiens) (UniProt P24462); assay: Cytochrome P450 family 3 subfamily A member 7 (CYP3A7) small molecule antagonists: luciferase biochemical qHTS assay (AID 1963596); details: P450-Glo CYP3A7 enzyme luminescence, 1 h; series mostly up to 57.4 µM; further: on the % scale 0 is the no-effect control and ±100 the full control effect; nearly all actives have a fitted effect of over 40% in size
Chain of Cytochrome P450 3A7 (Homo sapiens) (P24462 whole entry, looked up): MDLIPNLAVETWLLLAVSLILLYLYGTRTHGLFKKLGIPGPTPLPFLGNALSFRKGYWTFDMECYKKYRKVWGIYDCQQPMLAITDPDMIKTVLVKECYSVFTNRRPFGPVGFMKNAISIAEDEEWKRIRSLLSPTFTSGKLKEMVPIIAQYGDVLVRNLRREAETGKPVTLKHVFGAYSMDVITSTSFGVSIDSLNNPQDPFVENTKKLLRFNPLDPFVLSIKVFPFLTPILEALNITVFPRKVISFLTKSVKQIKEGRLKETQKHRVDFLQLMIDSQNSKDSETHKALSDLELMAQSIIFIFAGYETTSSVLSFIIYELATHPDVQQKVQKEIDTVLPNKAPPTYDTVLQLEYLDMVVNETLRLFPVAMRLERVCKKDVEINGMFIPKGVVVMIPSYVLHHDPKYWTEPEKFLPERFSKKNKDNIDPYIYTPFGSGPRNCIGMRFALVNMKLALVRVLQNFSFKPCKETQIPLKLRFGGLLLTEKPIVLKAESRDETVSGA
Outline: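 P450-Glo luminescent assay: CYP3A7 enzyme converts a proluciferin substrate to luciferin, detected by luciferase reagent; light proportional to activity. Compounds in DMSO preincubated 10 min with enzyme-substrate mix at room temperature, then NADPH regeneration added for 1 h.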

[2] = Viability qHTS for spleen associated tyrosine kinase inhibitor (SYKi) naive MV4-11 cells (AID 1963823); details: MV4-11 AML viability, CellTiter-Glo luminescence, 72 h; series mostly up to 45 µM; further: nearly all actives have a fitted effect of over 40% in size; further: potency means the concentration at half of the fitted maximal effect
Outline: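 SYK inhibitor-naive MV4-11 cells, 500 per well, exposed to compounds for 72 hr at 37 C, 5% CO2. Viability read as CellTiter-Glo luminescence after 10 min at room temperature.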

[3] = Cellular viability qHTS for adrenocortical cancer (ACC) cell line SW-13 (AID 1963989); details: SW-13 ACC cells viability, CellTiter-Glo, 48 h; activity (max response): stronger effect = lower value;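 further: cells grown in serum-free medium with ITS supplement; on the % scale 0 is the no-effect control and ±100 the full control effect; nearly all actives have a fitted effect of over 65% in size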
Outline: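 SW-13 cells in ITS-supplemented serum-free DMEM were plated overnight, then exposed for 48 h at 37C to compound titrations (up to 46 uM final). Viability was read by CellTiter-Glo luminescence; four-parameter logistic fits gave IC50 and efficacy.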

[4] = Cellular viability qHTS for adrenocortical cancer (ACC) cell line NCI-H295R (AID 1963990); details: CellTiter-Glo ATP luminescence, 48 h; series mostly up to 46.1 µM;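 further: 0% = DMSO only wells and -100% = full killing with cytotoxic reference compound; nearly all actives have a fitted effect of over 60% in size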
Outline: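 Luminescent ATP read-out (CellTiter-Glo, 20 min RT) after 48 h drug exposure of NCI-H295R cells; a titration up to 46 uM final. Data normalized to doxorubicin (100% inhibition) and DMSO (0%); 4-parameter fit gives IC50, max response.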

O=C(O)CCC(=O)OC[C@@H](NC(=O)C(Cl)Cl)[C@H](O)c1ccc([N+](=O)[O-])cc1
inactive: Potency [1] | Potency [2] | activity (max response) [3] -6.44%

C[C@@H](c1ncncc1F)C(O)(Cn1cncn1)c1ccc(F)cc1F (some centres not stated)
inactive: Potency [1] | Potency [2] | activity (max response) [3] 2.11% | Potency [4]

O=C(O)c1ccccn1
inactive: Potency [1] | Potency [2] | activity (max response) [3] 1.31% | Potency [4]

CCOC(=O)Cn1cccc1-c1nc(-c2ccc(OC)cc2)c(-c2ccc(OC)cc2)s1
active: Potency [2] 9.44 µM
inactive: Potency [1] | activity (max response) [3] 9.49%

Cc1cc(NS(=O)(=O)c2ccc(N)cc2)no1
inactive: Potency [1] | Potency [2] | activity (max response) [3] 13.2% | Potency [4]

CCc1cc(Cl)c(OC)c(C(=O)NC[C@@H]2CCCN2CC)c1O
inactive: Potency [1] | Potency [2] | activity (max response) [3] -13.7%

C=CCc1ccccc1OCC(O)CNC(C)C (configuration not stated)
inactive: Potency [1] | Potency [2] | activity (max response) [3] 1.07%

Cc1cccc(C)c1NC(=O)c1cc(S(N)(=O)=O)c(Cl)cc1O
inactive: Potency [1] | Potency [2] | activity (max response) [3] 10.1% | Potency [4]

COc1cc(OC)nc(O[C@H](C(=O)O)C(OC)(c2ccccc2)c2ccccc2)n1
inactive: Potency [1] | Potency [2] | activity (max response) [3] 12.1% | Potency [4]

CC(C)(C)C(=O)OCOC(=O)C1N2C(=O)CC2S(=O)(=O)C1(C)C (configuration not stated)
inactive: Potency [1] | Potency [2] | activity (max response) [3] 14.5%

Cc1c(Nc2ncccc2C(=O)O)cccc1C(F)(F)F
inactive: Potency [1] | Potency [2] | activity (max response) [3] -9.06%

NC(=O)c1ncn([C@@H]2O[C@H](CO)[C@@H](O)[C@H]2O)c1N
inactive: Potency [1] | Potency [2] | activity (max response) [3] 3.4% and 2.54% | Potency [4]
